This is a sample that favours compounds with a hit; in the whole collection about 13% have one here.
HCV inh = inhibitors of hepatitis C virus infection | Huh7.5.1 HCVcc-Cre infection, luciferase reporter, 44 h | Potency, µM (titrated, usually from 41.8 µM), for inactives: at the highest dose activity change, negative = inhibition, usual class: inhibitors | hit rate 3.4% among 340,000 | AID 651820; active = well fitted inhibition curve with a large enough effect; inconclusive = small, poorly fitted or top-dose-only effect, or another doubt; inactive = no such curve, though single readings can be large or run the other way; note: potency is the fitted concentration of half-maximal effect; % is set by controls: 0 for no effect and ±100 for the full control effect
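Whole-lifecycle infectious HCVcc-Cre system; cells 1,000/well, compound then virus (~0.5 moi) added 4 h after plating, 44 h culture. Luciferase read 15 sec following 15 min substrate incubation, room temp.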
CHX counter = affects cycloheximide protein synthesis inhibition readout, counter-screen; cell reporter, cycloheximide protein synthesis inhibition counterscreen; max response, %; hit rate 12% among 300,000; AID 2314; in the data active = max response mostly above about 13%, no sharp cut-off; inactive = mostly below about 14%; note: read at 38.3 µM for the half of the compounds with a filed dose; 0% is about no effect
FMDV inh = antivirals against foot and mouth disease virus; FMDV antiviral cell-based qHTS; Potency, µM (top dose mostly 57.9 µM), inactives show at the top dose activity change, negative = inhibition, hits mostly inhibitors; hit rate 1.2% among 410,000; calls by dose curve; tested in HEK293T cells; note: read-out not given here; potency is the fitted concentration of half-maximal effect; % is set by controls: 0 for no effect and ±100 for the full control effect; nearly all actives have a fitted effect of over 45% in size
LASV entry inh = blocks Lassa virus binding to or entry into cells; hit rate 1.2% among 300,000; Potency, µM (top dose mostly 37.9 µM), for inactives: top-dose activity change, negative = inhibition, most hits filed as inhibitors; Lassa virus pseudotype entry inhibition, cell reporter; calls by dose curve; tested in HEK293 cells; note: potency is the fitted concentration of half-maximal effect; % is set by controls: 0 for no effect and ±100 for the full control effect; nearly all actives have a fitted effect of over 50% in size
Shiga toxin inh = blocks Shiga toxin action in Vero cells | Vero cells, Shiga toxin protein synthesis inhibition reporter | inhibition, % at 38.7 µM | hit rate 9.2% among 290,000 | AID 2315; in the data active = inhibition mostly above about 28%, no sharp cut-off; inactive = mostly below about 43%; note: 0% is about no effect
MARV entry inh = inhibitors of Marburg virus binding or cell entry; Marburg virus pseudotyped entry inhibition, cell reporter; Potency, µM (highest dose often 37.8 µM), without a hit: at the top dose activity change, negative = inhibition, most hits filed as inhibitors; hit rate 1.8% among 300,000; AID 540276; calls by dose curve; tested in HEK293 cells; note: potency is the fitted concentration of half-maximal effect; % is set by controls: 0 for no effect and ±100 for the full control effect
An asterisk follows results filed as active; ? = inconclusive; / = not tested or not shown; [ ] = dose if it differs, or a comment.

SMILES	HCV inh	CHX counter	FMDV inh	LASV entry inh	Shiga toxin inh	MARV entry inh
CN1C(=O)C(=Cc2ccccc2OCc2ccccc2Cl)C(=O)N(C)C1=O	15%	10	2%	2%	-1	9%[46.1 µM]
O=C(COc1ccc2c(c1)CCC2)NCc1cccc(Cl)c1	-9%	-2	-16%	?	-10	?
O=C(NCc1cccs1)Nc1cccs1	-1%	38*	70%	1%	33*	16%
CCN(c1ccccc1)S(=O)(=O)c1ccc(OCC(F)(F)F)c(NC(=O)c2ccc(=O)[nH]c2)c1	3%	/	-5%	/	/	/
OC1C=C2CCN3Cc4cc5c(cc4C(C1O)C23)OCO5 (stereo not given)	/	/	-11%	/	/	/
CN(C)c1ccc(-c2nc3ccccc3c(=O)[nH]2)cc1	-4%	36*	-59%	/	37*	/
CC(C)c1ccc(/C=C/C(=O)NC2=NCCS2)cc1	/	44*	/	/	44*	0%
COC(=O)c1ccc(CSc2nc3ccccc3o2)cc1	1%	30*	0%	?	55*	?
CCOc1ccc(S(=O)(=O)N2CCC(C(=O)NCc3cccnc3)CC2)cc1	-3%	0	-16%	6%	-3	-13%
COc1ccc(CNC(=O)CSc2nc3ccccc3nc2Cc2ccccc2OC)cc1	/	/	9%	28%[46.1 µM]	/	/
O=C(Cc1ccc(Cl)cc1)c1ccc(O)cc1	14%	48*	70%	/	110*	/
CCN1C(=O)[C@@H]2[C@H]3[C@H](O)[C@H](O)CC(=NNC(=O)OCc4ccccc4)[C@@H]3CC[C@H]2C1=O	/	/	/	?	/	-8%[14.2 µM]
Cc1ccc2nc(-c3ccccc3)c(-c3ccccc3)nc2c1	?	11	-15%	/	9	/
Cc1c(C(=O)Nc2ccccn2)sc2nc3n(c(=O)c12)CCC3	-7%	43*	14%	/	77*	/
CN(C)c1ccc(C(C(=O)NCC2CCCO2)N(Cc2ccco2)C(=O)c2snc(C(N)=O)c2N)cc1 (stereo not given)	-28%	-3	22%	4%	-7	?
O=C(NCc1ccccn1)C(=O)N/N=C/c1ccc2c(c1)OCO2	-2%	16	56%	/	50*	/
O=C(/C=C/c1ccc(Cl)c(Cl)c1)NC1=NCCS1	-6%	35*	59%	-12%	79*	-20%[46.1 µM]
CC(=O)N(c1nnc(-c2ccc(C)cc2)s1)C1CCCC1	-7%	28*	28%	-22%[46.1 µM]	26*	?
Cc1cccc(N2CCN(C(=O)c3ccoc3C)CC2)c1C	?	-10	?	?	32	?
[S-]C(=Nc1ccc(Cl)cc1)N[n+]1ccccc1	9%	30*	-1%	3%	37*	?
COc1ccc(NC(=O)c2cc(-c3ccco3)on2)cc1OC	11µM*	17	-2%	17%	28	14%[46.1 µM]
NS(=O)(=O)c1ccc(CCNc2nn3c(-c4cccc(OC(F)(F)F)c4)cnc3s2)cc1	/	/	22µM*	/	/	/
COC(=O)[C@]12CCCCC=C1N(Cc1ccco1)C(=O)[C@H](CC(=O)N1CCCCC1)C2	/	/	-25%	/	/	/
COc1ccc(C(=O)Nc2ccc3c4c(cccc24)CC3)cc1	?	32*	40%	?	73	-1%
O=C(Nc1ccccc1)OCCOc1ccccc1	13µM*	32*	17%	8%	61*	10%
SMILES	HCV inh	CHX counter	FMDV inh	LASV entry inh	Shiga toxin inh	MARV entry inh
O=C(Nc1ccncc1)c1cccc(S(=O)(=O)N2CCN(c3ccc(F)cc3)CC2)c1	?	/	20µM*	?	/	?
CC(=Nc1ccccc1N)c1c(O)n(C)c(=O)n(C)c1=O	2%	24*	11%	/	72*	/
CC(=O)c1cccc(NC(=O)c2ccc(NS(C)(=O)=O)cc2)c1	?	7	2%	-1%	6	-10%
COc1ccc(C(=O)NCCNC(=O)c2ccccn2)cc1	21%	-2	13%	4%[46.1 µM]	7	16%[46.1 µM]
CC(C)CN1C(=O)c2ccc(NC(=O)c3ccccc3F)cc2C1=O	7%	8	40%	4%	21	6%
CCCC(=O)NC1CCCc2c1cnn2-c1ccc(C)c(C)c1 (stereo not given)	-20%	20*	17%	/	27	/
O=C(NN=C1CCCC1)c1ccc([N+](=O)[O-])cc1	9%	8	-11%	/	28	/
O=C(O)c1cc2ccccc2cn1	13%	/	10%	22%[46.1 µM]	/	29%[46.1 µM]
Cc1ccc(NC(=O)Cn2cnc3cc([N+](=O)[O-])ccc3c2=O)c(Cl)c1	-11%	1	-2%	17%	-5	0%[46.1 µM]
O=C(Nc1nc(-c2ccc(F)cc2)cs1)C1CCN(C(=O)c2ccc(F)cc2)CC1	?	/	11µM*	-28%[46.1 µM]	/	11µM*
COCC(C)NC(=O)C1CC(c2cccc(Br)c2)=NO1 (stereo not given)	3.2µM*	-5	14%	2%	-2	2%
CCCOc1ccc(/C=C2\SC(=S)N(CC3CCCO3)C2=O)cc1 (stereo not given)	?	-2	-15%	-2%	20	?
O=C(CCC(=O)Nc1ccccc1)NNC(=O)c1cccs1	28%	10	10%	14%	-12	5%
C[C@@H]1CN([C@@H](C)CO)C(=O)CCCn2cc(nn2)CO[C@H]1CN(C)S(=O)(=O)c1ccc(C#N)cc1	/	/	3%	/	/	/
O=C(NCCc1ccccc1)C(c1cccs1)N(C(=O)CCl)c1ccc(Cl)cc1 (stereo not given)	?	-4	35µM*	18µM*	-19	?
CC(=NNC(=O)c1ccncc1)c1ccc(O)cc1O	11µM*	/	10%	?	/	?
CC(/C=N/NC(=O)c1cc(-c2ccc(C)s2)[nH]n1)=C\c1ccccc1	5.6µM*	9	-1%	?	-15	?
COc1ccc(OCC(=O)OCC(=O)NC2CCCC2)cc1	-5%	/	-5%	2%	/	9%
CCOc1ccc(C(=O)Nc2ccc(Cl)cn2)cc1Cl	?	38*	/	?	106*	-9%
O=C(Nc1ccccc1)Nc1nccs1	-2%	38*	36%	9%	45*	0%
COc1ccc(CCN2C(=O)C3C4CCC(C4=C(C)C)C3C2=O)cc1OC (stereo not given)	10%	5	-23%	7%	-10	?
COc1ccc(C(=O)NC2CC(C)(C)Cc3c2cnn3-c2ccccc2)cc1OC (stereo not given)	?	-1	-11%	-14%[46.1 µM]	-5	?
O=C(NN=C1CCCC1)c1n[nH]c2c1CCCC2	9%	32*	-19%	-4%	59*	-37%
CC(CN1CCCC1)OC(=O)c1ccc(Cl)cc1 (stereo not given)	-9%	13	-17%	/	-5	/
Cc1ccc(C(=O)Nc2nc(=O)n(C(=O)C3CC3)s2)cc1	?	16*	-21%	9%	20	6%
O=C(Cc1ccc(F)cc1)N1CCN(c2ccc(F)cc2)CC1	2%	-3	-10%	?	-4	-11%
